Test results published in PubChem BioAssay (Tox21).
A number with no mark means an inactive call. Calls of active or inactive are those of the source. Calls come from the whole dose curve; as a rule, active = well fitted curve in the direction sought with a large enough effect in the repeat runs; inconclusive = weak or mixed curves; inactive = flat fitted curve, though single readings scatter.

Experiment: qHTS assay to test for compound auto fluorescence at 460 nm (blue) in HEK293 cells (AID 720678)
Details: blue autofluorescence 405/460 nm; series mostly up to 46 µM; fluorescence, % of triamterene: at the top concentration
Excerpt: National Center for Advancing Translational Sciences [NCATS]
NIH Chemical Genomics Center [NCGC]
U.S. Environmental Protection Agency [EPA]
National Institutes of Environmental Health Sciences [NIEHS]
National Toxicology Program [NTP]
U.S. Food and Drug Administration [FDA]
Compound auto fluorescence often interferes with screening of the compound library against various biological targets and signaling pathways. Some of these compounds may have fluorophoric properties. Such properties may interfere with the assay outputs resulting in false positives and/or negatives. To decrease such complications and ensure the compound activities are relevant in terms of biological response, the Tox21 10K compound library was screened for auto fluorescence.
From the fluorophores used as reporter signals in our screening assays, the auto fluorescence equivalencies of compounds against three fluorophores have been evaluated: Triamterene, Fluorescein and Rose Bengal sodium for blue, green and red fluorescence, respectively. The fluorescence intensities were measured using Excitation/Emission wavelengths at 405/460nm, 485/535nm and 540/590nm for blue, green and red labels, respectively. This assay includes the blue fluorescence data.
Tox21 Assay Protocol Summary:
2,000 HEK293 cells in 5 uL of culture medium containing 10% dialyzed FBS per well were dispensed into black wall/clear bottom 1536-well plates using a Multidrop Combi Dispenser (Thermo Scientific). The assay plates were incubated for 4-5 hr at 37C to allow cell attachment to the well bottom, followed by the transfer of 23 nL compound or DMSO vehicle by a pintool work station (Kalypsys, San Diego, CA). After the assay plates were incubated overnight at 37C and 5% CO2, fluorescence intensities in the assay plates were measured by an Envision (PerkinElmer, Shelton, CT) plate reader using three labels for measuring blue, green and red fluorescence at […] 460, 535 and 590nm respectively.
% is set by controls: 0 for no effect and ±100 for the full control effect.

Row | Structure (SMILES) | fluorescence, % of triamterene | outcome
1 | C[N+](C)(C)CCCCCC[N+](C)(C)C | -0.175% | –
2 | N=C(N)c1ccc(OCCCOc2ccc(C(=N)N)cc2)cc1 | -0.12% | –
3 | O=c1cc(CO)occ1O | – | inactive
4 | CN(C)CCCN1c2ccccc2CCc2ccc(Cl)cc21 | – | inactive
5 | CCN(Cc1ccncc1)C(=O)C(CO)c1ccccc1 (stereo not given) | -0.0067% | –
6 | NC(=O)c1cn(Cc2c(F)cccc2F)nn1 | 1.15% | –
7 | CCCC(=O)O[C@]1(C(=O)CO)CC[C@H]2[C@@H]3CCC4=CC(=O)CC[C@]4(C)[C@H]3[C@@H](O)C[C@@]21C | -0.302% | –
8 | O=C(O)Cc1ccc(CCNS(=O)(=O)c2ccc(Cl)cc2)cc1 | -0.0042% | –
9 | O=C(O)CNC(=O)c1ccc([N+](=O)[O-])cc1 | -0.0061% [at 91.3 µM] | –
10 | CCOc1ccc(C(=O)OCCN(CC)CC)cc1 | -0.126% | –
11 | CCC(C)S (stereo not given) | 0.0233% [at 3.72 µM] | –
12 | CCCN(CCC)CCc1cccc2c1CC(=O)N2 | -0.0175% | –
13 | CC[N+](C)(C)c1cccc(O)c1 | -0.141% [at 18.6 µM] | –
14 | CCSC(=O)N(CC(C)C)CC(C)C | -0.0735% [at 91.3 µM] | –
15 | CC1(C)C(O)C(C)(C)C1O (stereo not given) | -0.166% [at 91.3 µM] | –
16 | N#Cc1ccc(C2CCCc3cncn32)cc1 (stereo not given) | 0.0384% | –
17 | N[C@@H](C(=O)N[C@@H]1C(=O)N2C(C(=O)O)=C(Cl)CS[C@H]12)c1ccccc1 | 4.25% | –
18 | CC(C)(CC(=O)O)C(=O)O | -0.0528% [at 91.3 µM] | –
19 | CC(=O)OCC(CCn1cnc2cnc(N)nc21)COC(C)=O | -0.044% | –
20 | NC(=O)c1ccc(N)cc1 | 0.0468% [at 91.3 µM] | –

Row | Structure (SMILES) | fluorescence, % of triamterene | outcome
21 | Nc1ccc(S(=O)(=O)Nc2ccnn2-c2ccccc2)cc1 | 0.0664% [at 18.6 µM] | –
22 | CCC=O | -0.108% [at 95.7 µM] | –
23 | CO[C@]12C[C@@H](COC(=O)c3cncc(Br)c3)CN(C)[C@@H]1Cc1cn(C)c3cccc2c13 | 1.02% | –
24 | CC(C)(O)C(=O)c1ccccc1 | -0.0153% [at 91.3 µM] | –
25 | NCCCNCCSP(=O)(O)O | -0.0785% | –
26 | CC/C=C\CC/C=C/CO | -0.0852% [at 91.3 µM] | –
27 | OC[C@]1(O)OC[C@@H](O)[C@H](O)[C@@H]1O | – | inactive
28 | NS(=O)(=O)c1ccccc1Cl | -0.149% [at 91.3 µM] | –
29 | CO[Si](CCCOCC1CO1)(OC)OC (stereo not given) | – | inactive
30 | CCOC(=O)CC(C)=O | -0.33% [at 91.3 µM] | –
31 | COc1c(N2C[C@@H]3CCCN[C@@H]3C2)c(F)cc2c(=O)c(C(=O)O)cn(C3CC3)c12 | – | inactive
32 | OC1CCCCC1c1ccccc1 (stereo not given) | -0.0307% [at 91.3 µM] | –
33 | Cn1cc(S(C)=O)c(=O)c2ccc(F)cc21 (stereo not given) | -0.0224% | –
34 | CCCCC/C=C\CCC=O | 0.0958% [at 91.3 µM] | –
35 | O=C1CCCN1C1CCCCC1 | -0.0052% [at 91.3 µM] | –
36 | Oc1ccc(C2CNCCc3c2cc(O)c(O)c3Cl)cc1 (stereo not given) | -0.213% | –
37 | CO/N=C(/C(=O)N[C@@H]1C(=O)N2C(C(=O)OCOC(=O)C(C)(C)C)=C(C)CS[C@H]12)c1csc(N)n1 | -0.0842% | –
38 | CN1C(=O)N(C)C(O)C1O (stereo not given) | -0.0045% [at 91.3 µM] | –
39 | CCCCCCCCCCCCCCCCC | -0.0263% [at 91.3 µM] | –
40 | O=[N+]([O-])c1ccc(F)cc1F | 0.0074% [at 91.3 µM] | –
